The values below come from PubChem BioAssay (NCATS).

Inconclusive results are not listed. Active and inactive are the calls of the source. The call rests on the fitted dose curve; in most records, active means well fitted activation curve with a large enough effect; inconclusive means small, poorly fitted or top-dose-only effect; inactive means no such curve, though single readings can be large or run the other way.

Chain of Arylsulfatase A (Homo sapiens) (P15289 whole entry, looked up): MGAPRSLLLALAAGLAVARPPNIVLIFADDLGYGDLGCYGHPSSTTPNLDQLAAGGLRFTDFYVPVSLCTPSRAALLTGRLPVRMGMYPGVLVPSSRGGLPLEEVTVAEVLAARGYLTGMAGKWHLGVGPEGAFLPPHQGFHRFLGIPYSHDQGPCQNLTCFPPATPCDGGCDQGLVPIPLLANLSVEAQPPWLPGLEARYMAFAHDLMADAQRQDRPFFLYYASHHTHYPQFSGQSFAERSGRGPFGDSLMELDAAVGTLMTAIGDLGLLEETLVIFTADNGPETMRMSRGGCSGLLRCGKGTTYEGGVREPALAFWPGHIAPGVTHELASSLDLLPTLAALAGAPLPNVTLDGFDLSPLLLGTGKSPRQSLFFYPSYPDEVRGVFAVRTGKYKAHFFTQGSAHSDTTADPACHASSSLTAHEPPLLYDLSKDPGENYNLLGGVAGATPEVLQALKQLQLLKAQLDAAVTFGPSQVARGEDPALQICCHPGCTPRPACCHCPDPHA

This assay deals with Arylsulfatase A (Homo sapiens) (UniProt P15289). Briefly: qHTS screen for enhancers of Arylsulfatase A (ASA1): LOPAC Validation Assay (AID 720538). On activity change, positive = activation: 0% is about no effect. The note with it: ASA enzyme activity, LOPAC qHTS enhancer assay; series mostly up to 57.5 µM; activity change, positive = activation: at the top concentration. From the text:
Lysosomal storage diseases (LSDs) are caused by genetic mutations in genes encoding proteins important for normal lysosomal function. In affected patients, symptoms are usually not manifested unless the mutations result in more than 90% reduction of enzymatic activity of a specific lysosomal enzyme. […] Small molecules could function as enzyme enhancement agents by binding to and stabilizing mutant misfolded proteins in the endoplasmic reticulum (ER), allowing them to evade the ER associated degradation (ERAD), and eventually reach the lysosome. Moreover, small molecules is hypothesized to be able to enhance the residual activity of deficient lysosomal enzyme by either interacting directly with the mutant enzyme or indirectly by acting in different cellular pathways; resulting to increased levels of the mutant and partially functional protein in the lysosomal compartment.
A cell based assay in 1536 well plate format was developed to evaluate activity of the lysosomal sulfatase ASA1 enzyme. ASA1 is deficient in metachromatic leukodystrophy (MLD), an LSD characterized by progressive neurodegeneration for which specific treatment is not available. Compounds that are active may therefore have some therapeutic application for this disease. This assay was used to validate the ASA1 qHTS using the Sigma LOPAC library. In this assay increase in signal = enhanced ASA1 activity. Activation is the desired outcome for this assay.
NIH Chemical Genomics Center [NCGC]
NIH Molecular Libraries Probe Centers Network [MLPCN]
Assay Submitter (PI): Gustavo Maegawa, Johns Hopkins University School of Medicine
[2] Gieselmann V, et al. Acta Paediatr Suppl. 2008; 97: 15-21
Four microliter (~8,000 cells/well) of SV40-transformed skin fibroblasts from an MLD patient (ASA-I179S) were seeded into a 1,536 solid white plate. Cells were left to adhere for 6 hrs, followed by addition of 23 nL of compounds. Cells were incubated with compounds for 48h at 37 degree C and 5% CO2. Four microliter of 1 mM pNCS substrate/lysis buffer (0.5mM pNCS final concentration) was added and incubated for 14h at room temperature. To stop the reaction, […] of 5 N of NaOH (1N NaOH final concentration) was then added and fluorescence was measured using the ViewLux plate reader (Ex=525 nm; Em=598 nm).
With `CC1(C)CCC(NC(=O)[C@@H](N)CCC(=O)O)CC1`, the result was inactive.
Same read-out and setting: then `CCCC1O[C@@H]2C[C@H]3[C@@H]4CCC5=CC(=O)C=C[C@]5(C)[C@H]4[C@@H](O)C[C@]3(C)[C@]2(C(=O)CO)O1` (stereo not given in full), with “inactive”; and `CCCn1c(=O)[nH]c(=O)c2[nH]cnc21`, with “inactive; inhibitor; fitted 0.151 uM”.
The same measure, in the same setting: for `CC(C)C[C@H]1C(=O)N2CCC[C@H]2[C@]2(O)O[C@](NC(=O)[C@@H]3C=C4c5cccc6[nH]c(Br)c(c56)C[C@H]4N(C)C3)(C(C)C)C(=O)N12` the value was “inactive”.
Still for that read-out and setting: then `N[C@H](CO)C(=O)O`, with “inactive”.
As to `CC(CCc1ccccc1)NCC(O)c1ccc(O)c(C(N)=O)c1` (stereo not given), the “activity change, positive = activation” value is 25.1% (inactive).
As to `CNCCC=C1c2ccccc2CCc2ccccc21`, the “activity change, positive = activation” value is -32.3% (inactive).
Consider `O=C(O)c1cc2cc(Cc3cccnc3)ccc2o1`, for which the outcome was inactive.
Regarding `Oc1ccc(O)cc1`, the “activity change, positive = activation” value is -197% (inactive).
For the compound `C[C@@H]1C(=O)NC2=Nc3cccc(Cl)c3CN21`, the result was inactive.
In the case of `COc1cc(NS(C)(=O)=O)ccc1Nc1c2ccccc2nc2ccccc12`, the “activity change, positive = activation” value was 8.99% (inactive).
Take `CNCCC(Oc1ccccc1C)c1ccccc1` (stereo not given): the “activity change, positive = activation” value was -31.9% (inactive).
Take `COC(=O)[C@H]1[C@H]2C[C@H]3c4[nH]c5ccccc5c4CCN3C[C@H]2CC[C@@H]1O`: the result was inactive.
Still for that read-out and setting: then `CC[C@H](C)C(=O)O[C@H]1CCC=C2C=C[C@H](C)[C@H](CC[C@@H]3C[C@@H](O)CC(=O)O3)[C@H]21`, with “inactive”.
For the compound `CN1C2CCC1CC(OC(=O)c1c[nH]c3ccccc13)C2` (stereo not given), the “activity change, positive = activation” value was -69.5% (inactive).
For the compound `N[C@@H](Cc1cnc[nH]1)C(=O)O`, the “activity change, positive = activation” value is -14.6% (inactive).
Regarding `Nc1cc(Cl)c(NC2=NCCN2)c(Cl)c1`, the “activity change, positive = activation” value was 1.77% (inactive).
Regarding `O=C1CCC(c2ccc(-n3ccnc3)cc2)=NN1`, the outcome was inactive.
For `COc1cc2c(cc1O)CC[C@@H]1[C@@H]2CC[C@]2(C)[C@@H](O)CC[C@@H]12`, the outcome was inactive.
In the case of `C[N+]1(CCCCC[N+]2(C)CCCC2)CCCC1`, the outcome was inactive.
